Several values for one entry are separate records, joined by “and”; a condition that tells them apart may be missing. Identical values can stand only once. Inconclusive results are not listed. Activity calls are given as the source filed them. The call rests on the fitted dose curve; in most records, active means well fitted curve in either direction with a large enough effect; inconclusive means small, poorly fitted or top-dose-only effect; inactive means no such curve, though single readings can be large or run the other way.
Potency means the concentration at half of the fitted maximal effect.

The experiment addresses Lysosomal alpha-glucosidase (Homo sapiens) (UniProt P10253). Briefly: Confirmation of Inhibitors and Activators of Human alpha-Glucosidase From Spleen Homogenate.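 On Potency: fluorescence of 4-methylumbelliferone released from a fluorogenic glucopyranoside substrate at pH 5.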 On activity change, both directions: 0% is about no effect. To be noted: alpha-glucosidase enzyme activity; series mostly up to 60.5 µM; activity change, both directions: at the top concentration. The gist of the method: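 Compounds titrated against spleen-homogenate alpha-glucosidase, pH 5.0, 1 mM 4-MU-glucoside substrate, 37 C for 40 min. Fluorescence after pH 10 stop, normalised to no-enzyme and enzyme controls; Hill-equation AC50.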
Take `O=S(=O)(c1ccc2ccccc2c1)N1CCOCC1`: the “activity change, both directions” value is -0.931% (inactive). On to `COc1ccc2nc(-c3ccc(N(C)C)cc3)sc2c1`, for which the Potency was 7.08 µM (active). With `COc1ccc(CCN2CNc3c(c(=O)n(C)c(=O)n3C)C2)cc1OC`, the “activity change, both directions” value was 0.232% [at 31.5 µM] (inactive). Same read-out and setting: then `O=C1CC(N2CCN(c3cccc(C(F)(F)F)c3)CC2)C(=O)N1c1ccc(F)cc1` (stereo unspecified), with 0.41% [at 31.5 µM] (inactive); and `N#CCCN1CCN(S(=O)(=O)c2ccc(S(=O)(=O)N3CCOCC3)cc2)CC1`, with -6.93% (inactive).

In the case of `CNc1ncnc2c1ncn2[C@H]1C[C@H](OP(=O)(O)O)[C@@H](COP(=O)(O)O)O1`, the “activity change, both directions” value is 2.81% [at 286 µM] (inactive). Take `OC[C@H]1NC[C@H](O)[C@@H](O)[C@H]1O`: the “activity change, both directions” value was -99.6% [at 286 µM] (inactive). The same measure, in the same setting: then `CN(CCO)S(=O)(=O)c1ccc2c(c1)C(=NNC(N)=O)c1cc(S(=O)(=O)N(C)CCO)ccc1-2`, with -4.76% (inactive). For `CCCN1CNc2c(c(=O)[nH]c(=S)n2CCc2cc(OC)cc(OC)c2)C1`, the Potency was 11.2 µM (active). For `Cc1ccc(-c2cc(C(=O)N/N=C/c3c(C)nn(-c4ccccc4)c3C)n[nH]2)s1`, the “activity change, both directions” value was 2.38% (inactive). On the same count and under the same terms, as for `CCN(CC)c1ccc(/C=N/NC(=O)C(O)c2ccccc2)cc1` (stereo unspecified), the figure is 1.24% [at 31.5 µM] (inactive); as for `Cc1cc(C)c(C(=O)Cn2cnc3cc([N+](=O)[O-])ccc3c2=O)cc1C`, 2.64% [at 31.5 µM] (inactive); as for `O=S(=O)(c1ccc(F)cc1)N1CCOCC1`, 9.5% (inactive). Still for that read-out and setting: then `CC(=O)c1ccc(N2CCN(S(=O)(=O)c3ccc4c(c3)CCCC(=O)N4)CC2)cc1`, with -0.329% (inactive); and `Cc1c(C#N)c(N)nc2c3c(sc12)NC(=O)CC3c1ccc(Cl)cc1` (stereo unspecified), with 7.88% (inactive).

For the compound `CCc1sc(-c2cc3cc(Cl)ccc3oc2=O)nc1-c1ccccc1`, the “activity change, both directions” value was 19.5% (inactive). With `CCCN1CNc2c(c(=O)[nH]c(=S)n2CCc2ccc(OC)cc2OC)C1`, the Potency is 15.8 µM (active). For `Cc1ccc(C(=O)c2sc3c(c2N)c(=O)[nH]c(=O)n3CCc2ccccc2)cc1`, the “activity change, both directions” value was -3.39% [at 31.5 µM] (inactive).

`Nc1ccccc1S(=O)(=O)N1CCOCC1`: the “activity change, both directions” value was 3.59% (inactive). Turning to `CC(=O)c1ccc(N2CCN(S(=O)(=O)c3ccc4c(c3)CC(C)N4C(C)=O)CC2)cc1` (stereo unspecified), the “activity change, both directions” value was -2.72% (inactive). Turning to `CCCN1CNc2c(c(=O)[nH]c(=S)n2CCc2cccc(Cl)c2)C1`, the Potency was 12.6 µM (active). For `Cc1ccc(N=Nc2c(N)nn(-c3ccccc3)c2N)cc1`, the “activity change, both directions” value was 4.65% (inactive).

On to `CCCN1CNc2c(c(=O)[nH]c(=S)n2CCc2cccc(C)c2)C1`, for which the Potency was 35.5 µM (active).

With `Cc1ccccc1S(=O)(=O)N1CCOCC1`, the “activity change, both directions” value is -0.0363% (inactive). As to `CC(=O)c1ccc(N2CCN(S(=O)(=O)c3ccc(N4CCCC4=O)cc3)CC2)cc1`, the “activity change, both directions” value is 0.125% (inactive).

Take `COc1cc2cc(CN(Cc3nnnn3Cc3ccccc3)CC3CCCO3)c(=O)[nH]c2cc1OC` (stereo unspecified): the “activity change, both directions” value was 2.42% [at 31.5 µM] (inactive). For the compound `Clc1ccc(Nc2ncnc3ccc(Br)cc23)cc1`, the “activity change, both directions” value is 1.29% [at 31.5 µM] (inactive). Still for that read-out and setting: then `CCCCCCc1cc2cc(C(=O)NC)c(=N)oc2cc1O`, with 63% (inactive). Same read-out and setting: as for `O=C1Cc2cc(S(=O)(=O)N3CCNCC3)ccc2N1`, the figure is -8.69% (inactive); as for `CCC(=O)N1CCN(c2ccc(Cl)cc2NC(=O)c2ccc(N3CCCC3)c([N+](=O)[O-])c2)CC1`, -0.875% [at 31.5 µM] (inactive); as for `O=C(CSc1ccccc1)Nc1nnc(/C=C/c2ccccc2)s1`, 14% (inactive).

For `N=c1sccn1CC(=O)Nc1cc(S(=O)(=O)N2CCCC2)ccc1Cl`, the “activity change, both directions” value was 2.92% (inactive). The same measure, in the same setting: then `COc1ccc2nc3c(cc2c1)Cn1c-3nc2ccccc2c1=O`, with 15.6% (inactive); and `CCCCn1c(CN2CCN(c3cccc(Cl)c3)CC2)nc2c1c(=O)n(C)c(=O)n2C`, with -2.65% [at 31.5 µM] (inactive). For `CCCN1CNc2c(c(=O)[nH]c(=S)n2CCc2ccc(OC)c(OC)c2)C1`, the Potency is 11.2 µM (active) and 15.8 µM (active). `O=S(=O)(c1ccccc1F)N1CCOCC1`: the “activity change, both directions” value is -1.74% (inactive).
